# Screening results as filed in PubChem.
# GLS inh – inhibitors of human glutaminase (GLS); 410,000 compounds, 0.21% hits; Potency, µM (doses to about 45.5 µM), without a hit: at the top dose activity change, negative = inhibition, most hits filed as inhibitors; O94925; GLS enzymatic activity, qHTS titration
#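 Assay buffer: 45 mM KH2PO4 pH 8.2, 0.02% Tween-20. hKGA acts on L-glutamine (1 mM solution added); product glutamate is reported by an oxidase/peroxidase Amplex Red coupling, with fluorescence taken at baseline and 30 min.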
# Apoferritin bind – candidate novel general anesthetic via apoferritin binding | 350,000 compounds, 0.074% hits | P02791 | apoferritin/1-aminoanthracene competitive binding, fluorescence | Potency, µM (doses to about 77.5 µM), without a hit: top-dose activity change, negative = displacement, hits mostly inhibitors; further: nearly all actives have a fitted effect of over 20% in size
# Target sequence (P02791 2-175 limits assumed): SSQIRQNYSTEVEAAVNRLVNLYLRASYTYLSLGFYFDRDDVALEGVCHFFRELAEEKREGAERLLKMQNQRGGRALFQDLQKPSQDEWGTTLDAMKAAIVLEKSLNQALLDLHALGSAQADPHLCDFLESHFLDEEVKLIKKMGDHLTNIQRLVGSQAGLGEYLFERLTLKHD
#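 Probe: 1-aminoanthracene (50% saturated, PBS). Protein: horse-spleen apoferritin, 10 uM. Incubation: 10 min, room temperature. Detection: 380 nm excitation, 535 nm emission. Analysis: normalized response, four-parameter Hill.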
# BCR signal inh – inhibitors of chronic active B-cell receptor signaling. ABC-DLBCL IkBa-CBG/CBR reporter, luminescence ratio, 4 h. AID 493014. 340,000 compounds, 0.05% hits. Potency, µM (doses to about 46.1 µM), without a hit: at the highest dose activity change, negative = inhibition, usual class: inhibitors; active means well fitted inhibition curve with a large enough effect in the signal ratio, with a control signal flat, not every such curve was filed as active; inconclusive means small, poorly fitted or top-dose-only effect, or effect the other way, or a change in a side signal; the % refers to the signal ratio;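 further: plate controls were basal doxycycline-induced cells for no effect and cells given 10 µM MG132 for full effect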
#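 TMD8 ABC-DLBCL cells carrying doxycycline-inducible green luciferase fused to IkappaBalpha plus unfused red luciferase were exposed to compounds (up to 46 uM) for 4 hrs at 37C. Activity came from the overlap-corrected green/red luminescence ratio.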
# B2AR arrestin – beta2AR (human) beta-arrestin recruitment activity | 330,000 compounds, 0.02% hits | AID 492947 | beta-arrestin recruitment to beta2AR, cell-based reporter | Potency, µM (highest dose often 46.1 µM), for the others: at the top dose activation, usual class: activators;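 further: 0% = DMSO controls and full agonism = EC100 isoproterenol or metaproterenol; nearly all actives have a fitted effect of over 65% in size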
# Target sequence (P07550 whole entry, looked up): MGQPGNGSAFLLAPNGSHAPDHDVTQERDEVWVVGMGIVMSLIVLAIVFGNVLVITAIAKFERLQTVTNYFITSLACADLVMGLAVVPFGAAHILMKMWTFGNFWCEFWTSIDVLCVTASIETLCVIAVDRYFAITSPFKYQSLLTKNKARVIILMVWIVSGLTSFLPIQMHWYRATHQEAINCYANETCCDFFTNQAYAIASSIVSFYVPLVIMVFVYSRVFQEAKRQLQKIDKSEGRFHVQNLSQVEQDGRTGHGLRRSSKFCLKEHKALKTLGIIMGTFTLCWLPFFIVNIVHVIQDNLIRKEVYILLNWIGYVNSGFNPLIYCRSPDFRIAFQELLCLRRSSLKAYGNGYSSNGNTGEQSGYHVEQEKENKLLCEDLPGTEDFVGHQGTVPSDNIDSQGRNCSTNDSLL
# MBNL1-CUG inh – blocks human MBNL1 binding to CUG repeat RNA; TR-FRET MBNL1-His/biotin-(CUG)12 binding, 665/545 ratio; Potency, µM (highest dose often 57.5 µM), for the others: at the highest dose activity change, negative = inhibition, hits mostly inhibitors; 280,000 compounds, 0.036% hits; active means well fitted inhibition curve with a large enough effect in the signal ratio, with a control signal flat, not every such curve was filed as active; inconclusive means small, poorly fitted or top-dose-only effect, or effect the other way, or a change in a side signal; inactive means no such curve, though single readings can be large or run the other way; the % refers to the signal ratio
#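 His-tagged MBNL1 binding to biotinylated (CUG)12 RNA was measured by TR-FRET using terbium anti-His antibody (0.055 ng/ul final) and streptavidin-XL665 (5 nM final). Compounds were titrated 92 nM to 58 uM; 60 min at room temperature.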
# * = called active by the depositor; i = inactive; ? = inconclusive; . = not tested or not shown; ! = repeats disagree. Rows were chosen to be rich in hits. Some 0.35% of all compounds tested hit in one or more screens of this group. Unless noted, the call rests on the fitted dose curve; in most records, active means well fitted curve in the direction sought with a large enough effect; inconclusive means small, poorly fitted or top-dose-only effect, or another doubt; inactive means no such curve, though single readings can be large; an effect the other way counts as inactive or inconclusive. Unless noted, on the % scale 0 is the no-effect control and ±100 the full control effect; potency means the concentration at half of the fitted maximal effect.
SMILES,GLS inh,Apoferritin bind,BCR signal inh,B2AR arrestin,MBNL1-CUG inh
O=C(O)/C=C(/CC(=O)O)C(=O)O,9%,.,.,.,.
CCCSc1cc(NCCOC(=O)CCC)c([N+](=O)[O-])c2nonc12,-3%,-23%,-26%,0%,?
CCCCCCCC/C=C\CCCCCCCCCCCC(=O)O,.,-20%,.,.,.
O=C(Nc1cc(S(=O)(=O)N2CCOCC2)ccc1N1CCCC1)c1ccc2c(c1)S(=O)(=O)c1ccccc1C2=O,7.9µM*,-15%,-5%,-1%,?
NC(=O)C1(N2CCCCC2)CCN(CCCC(=O)c2ccc(F)cc2)CC1,0%,-10%,.,.,.
CO[C@@]1(NC(=O)Cc2cccs2)C(=O)N2C(C(=O)O)=C(COC(N)=O)CSC21 (stereo partly specified),.,1%,.,.,.
O=c1c2ccccc2sn1-c1ccc(F)cc1,10µM*,.,?,0%,.
COc1cccc(Cn2nnc(C(=O)NCc3ccc(Cl)cc3Cl)c2N)c1,2%,?,.,.,.
COc1ccc(CCNc2nc(-c3ccc(F)cc3)c(CC(=O)O)s2)cc1OC,11µM*,-10%,?,0%,12%
Cn1c2ccccc2c2cc(/C=N/NC(=O)c3cc(O)cc(O)c3)ccc21,16µM*,1%,?,-1%,6%
CCc1nc(SCC(=O)NNC(=O)c2ccc(OC)cc2)c2ccccc2n1,8.9µM*,-16%,-10%,0%,37%
CCCC(CCC)C(N)=O,-5%,.,.,.,.
COCCCNC(=O)/C(C#N)=C/c1cccc(NC(=O)c2ccccc2Cl)c1,-17%,-6%,?,0%,?
COc1ccc(-c2csc3ncnc(Nc4ccc(OC)c(OC)c4)c23)cc1,18%,49%,.,.,.
CC=Cc1cc(OC)c2c(c1)C(C)C(c1ccc(O)c(OC)c1)O2 (stereo unspecified),8.9µM*,.,.,.,.
Cc1ccc(C2=NN(CC(=O)NCCc3ccccc3)C(=O)CC2)cc1,6%,2.5µM*,?,.,.
O=C(O)C(Cc1ccccc1)N1C(=O)/C(=C/C=C/c2ccco2)SC1=S (stereo unspecified),-27%,-9%,13%,0%,11%
Cc1cccc(-n2c3nc(=O)[nH]c(=O)c-3cc3cc([N+](=O)[O-])ccc32)c1,5%,5%,12µM*,0%,?
CCCCC(CC)CN=C(N)NC(N)=NCCCCCCN=C(N)NC(N)=NCC(CC)CCCC (stereo unspecified),16µM*,-17%,?,0%,.
Cc1cc2c(cc(C(=O)OCC(=O)NCc3cccs3)n2C(C)C)o1,-1%,-5%,8.2µM*,0%,-6%
O=C(/C=C/c1cccs1)N1CCCCC1,-11%,-12%,-1%,0%,14%
COc1cccc(Nc2ccc(C(=O)O)cc2N)c1,3.2µM*,49%,?,0%,38%
Cc1ccc(C(=O)Nc2ccc(N3CCOCC3)nc2N2CCOCC2)cc1,1.1µM*,13%,7%,0%,-6%
COc1cccc(C2Nc3ccc4ccccc4c3C3=C2C(=O)CC(C)(C)C3)c1OCC(=O)O (stereo unspecified),13µM*,i,3%,0%,?
C=CCOC(=O)C1=C(C)N=c2s/c(=C3\C(=O)N(CC(=O)O)c4ccccc43)c(=O)n2C1c1ccc(OC)cc1 (stereo unspecified),22µM*,-15%,2%,-1%,12%
SMILES,GLS inh,Apoferritin bind,BCR signal inh,B2AR arrestin,MBNL1-CUG inh
C[N+](C)(CCCCCC[N+](C)(C)C1c2ccccc2-c2ccccc21)C1c2ccccc2-c2ccccc21,-4%,.,.,.,.
COc1cc(C(=O)Oc2c(CN3CCOCC3)cc(Cl)c3cccnc23)cc(OC)c1OC,-12%,-21%,-2%,3.5µM*,15%
CCCCCCCC/C=C\CCCCCCCC(=O)OC[C@@H](O)[C@H]1OC[C@H](O)[C@H]1O,5%,.,.,.,.
O=C(Cn1sc2ccccc2c1=O)NC12CC3CC(CC(C3)C1)C2,?,16µM*,?,0%,-1%
O=C(O)CC(C(=O)O)N1C(=O)/C(=C/c2ccc(-c3nc4ccccc4s3)o2)SC1=S (stereo unspecified),11µM*,3%,-18%,0%,44%
CS(=O)(=O)N(Cc1ccccc1)c1ccc(C(=O)Nc2ccc(Cl)cc2)cc1,5%,-5%,.,.,.
O=C(O)c1cc(N/N=C/c2c[nH]c3ccccc23)ccc1Cl,14µM*,-3%,?,0%,15%
COc1ccc(Nc2cc(C)c3cc(NC(=O)COc4cccc(C)c4)ccc3n2)cc1,-3%,234%,.,.,.
CO[C@@]1(NC(=O)Cc2cccs2)C(=O)N2C(C(=O)O)=C(COC(N)=O)CS[C@@H]21,11µM*!,12%,4%,-1%,-26%
O=C(NCCCCNC(=O)c1ccc(F)cc1)c1ccc(F)cc1,-11%,1%,1%,0%,-1%
COc1cc(O)c2c(c1)oc(=O)c1c3cc(O)c(O)cc3oc21,.,71%,.,.,.
O=c1c(O)cccc2cc(O)c(O)c(O)c12,1.6µM*,4%,13%,-1%,?
COc1ccc(CN2CCN(S(=O)(=O)c3ccc(NC(C)=O)cc3)CC2)cc1OC,-5%,-20%,-6%,-1%,-20%
CCC1CCCCN1CC(=O)Nc1cc(C)nn1-c1nc(C)cc(C)n1 (stereo unspecified),5%,-22%,?,35µM*,-6%
Cc1ccc(C)c(-c2ccc(=O)n(Cc3c(F)cccc3Cl)n2)c1,-6%,45µM*!,-10%,0%,-3%
CC(=O)N(CC(O)CO)c1c(I)c(C(=O)NCCO)c(I)c(C(=O)NCC(O)CO)c1I (stereo unspecified),2%,.,.,.,.
CCCCCC1C(=O)CCC1CC(=O)O (stereo unspecified),.,-4%,.,.,.
O=C(Nc1ccncc1)C1CC1c1ccccc1 (stereo unspecified),-9%,-13%,?,0%,4%
CC(=O)Nc1cc(=O)c2cccnc2[nH]1,16µM*,.,.,.,.
Cc1ccc(C)c(-n2c3nc(=O)[nH]c(=O)c-3cc3cc([N+](=O)[O-])ccc32)c1,-21%,6%,?,-1%,.
Nc1nnc(SCc2ccccc2Cl)s1,-10%,11µM*,.,.,0%
CCOC(=O)CCCCC(=O)c1[nH]c(=O)[nH]c1CSCCO,-1%,-7%,2%,0%,3.5µM*
Cc1cc(C)cc(Nc2ccc(C(=O)O)cc2N)c1,-27%,3%,?,-1%,0%
O=C1CC[C@H](C(=O)N2CCCCC2)N1,-10%,.,.,.,.
